Pol eta inh-1 – blocks human DNA polymerase eta activity. Q9Y253. recombinant Pol eta, fluorescent DNA replication assay. Potency, µM (top dose mostly 114 µM), actives largely listed as inhibitors. 1.2% of 390,000 active
Target sequence (Q9Y253 whole entry, looked up): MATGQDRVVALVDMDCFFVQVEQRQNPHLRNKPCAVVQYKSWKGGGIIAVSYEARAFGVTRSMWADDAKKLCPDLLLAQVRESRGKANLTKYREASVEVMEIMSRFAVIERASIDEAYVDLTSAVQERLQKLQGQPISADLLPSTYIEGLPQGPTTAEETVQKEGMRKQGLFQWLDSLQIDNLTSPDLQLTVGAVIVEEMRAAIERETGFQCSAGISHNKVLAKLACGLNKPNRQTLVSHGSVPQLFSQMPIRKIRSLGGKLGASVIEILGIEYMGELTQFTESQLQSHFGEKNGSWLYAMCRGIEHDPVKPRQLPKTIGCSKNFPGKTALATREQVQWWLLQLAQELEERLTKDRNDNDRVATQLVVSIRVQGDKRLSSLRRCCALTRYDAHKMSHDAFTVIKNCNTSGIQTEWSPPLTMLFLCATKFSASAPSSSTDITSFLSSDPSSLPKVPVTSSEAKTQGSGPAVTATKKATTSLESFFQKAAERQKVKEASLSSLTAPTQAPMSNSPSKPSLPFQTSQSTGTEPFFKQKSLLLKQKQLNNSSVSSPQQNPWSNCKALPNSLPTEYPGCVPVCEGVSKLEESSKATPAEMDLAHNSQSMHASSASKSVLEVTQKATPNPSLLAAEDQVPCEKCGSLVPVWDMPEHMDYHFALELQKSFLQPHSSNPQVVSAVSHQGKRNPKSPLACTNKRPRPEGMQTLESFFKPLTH
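Fluorescent replication assay: 50 nM final substrate added after a 15 min room-temperature compound preincubation with 10 nM enzyme. Signal taken at 0 min and again at 10 min.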
Pol kappa inh-1 – inhibitors of human DNA polymerase kappa. Q9UBT6. 0.53% of 400,000 active. purified Pol kappa, fluorescent DNA synthesis assay, 10 min. Potency, µM (series often up to 107 µM), hits mostly inhibitors. AID 588579
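Kinetic fluorescence screen: compound preincubated 15 min RT with 10 nM enzyme; 50 nM substrate (final) initiates; reads at 0/10 min.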
Pol beta inh – DNA polymerase beta (human) inhibition; P06746; Pol beta primer extension/strand displacement, fluorescence kinetic; Potency, µM (series often up to 114 µM), hits mostly inhibitors; 1.3% of 340,000 active; AID 485314
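10 nM enzyme + cpd, 15 min RT; start with substrate 50 nM final; read 0 min and after 10 min RT. Corrected, normalized data; 4-parameter Hill curve fit.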
WRN inhibitor – WRN helicase (human) inhibition | Q14191 | WRN helicase unwinding, fluorescent forked duplex, kinetic | Potency, µM (titrated, usually from 114 µM), actives largely listed as inhibitors | 0.46% of 360,000 active | AID 651768; further: nearly all actives have a fitted effect of over 55% in size
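WRN at 20 nM final preincubated with compound 15 min at room temperature; reaction started with 100 nM fluorophore/quencher forked duplex oligonucleotide and 2 mM ATP final. Unwinding followed kinetically by red fluorescence (ex 525, em 598 nm).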
POLI inh – blocks human DNA polymerase iota activity; Q9UNA4; Pol iota fluorescent replication assay, 10 min; Potency, µM (titrated, usually from 115 µM), hits mostly inhibitors; 1% of 390,000 active
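Pol iota at 10 nM preincubated 15 min with compounds at room temperature; reaction started with fluorescent substrate, 50 nM final. Fluorescence read kinetically at 0 and 10 min; buffer-only wells as negative control.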
FEN1 inh – inhibitors of human flap endonuclease 1 | P39748 | Recombinant FEN1 flap cleavage, fluorescence, 15 min | Potency, µM (series often up to 114 µM), actives largely listed as inhibitors | 0.35% of 390,000 active | AID 588795; further: nearly all actives have a fitted effect of over 65% in size
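Enzyme 10 nM, 15 min RT preincubation with compound; start with substrate 50 nM final; reads at 0 and 15 min; qHTS titration, four-parameter Hill fit.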
GALK inh confirm – galactokinase (human) inhibition, confirmation; shares compounds with Pol eta inh-1; AID 2015; 70% of 150 active; Potency, µM (doses to about 115 µM), actives largely listed as inhibitors; purified GALK, Kinase-Glo ATP depletion luminescence
GALK redox cs – generates H2O2 by redox cycling, flagging GALK artifacts. Phenol red-HRP H2O2 redox cycling, absorbance 600 nm. Potency, µM (top dose mostly 115 µM), actives largely listed as inhibitors. shares compounds with Pol eta inh-1. 40% of 150 active
HEK293 viability – reduces HEK-293 cell viability in GALK counter-screen. Potency, µM (titrated, usually from 46.1 µM), usual class: inhibitors. AID 2547. HEK-293 viability, ATP luminescence (CellTiter-Glo), 24/48 h. 10% of 170 active. shares compounds with Pol eta inh-1
Pol kappa inh-2 – Pol kappa (human) inhibition, cherry-pick confirmation; shares compounds with Pol eta inh-1; purified Pol-kappa, fluorescent strand-displacement substrate; Potency, µM, actives largely listed as inhibitors; 76% of 920 active; AID 720501
Pol eta inh-2 – confirmation of human DNA polymerase eta inhibitors. Pol eta primer extension, TAMRA/BHQ fluorescence, 10 min. shares compounds with Pol eta inh-1. AID 720502. 64% of 2,600 active. Potency, µM, usual class: inhibitors
Each line names hits and unclear results; the compound was inactive in the other large screens (follow-up assays come after a bar, where shown). Shown are actives, neighbours in structure and some others; about 2.4% of the full set was active somewhere. The call rests on the fitted dose curve; in most records, active means well fitted curve in the direction sought with a large enough effect; inconclusive means small, poorly fitted or top-dose-only effect, or another doubt; inactive means no such curve, though single readings can be large; an effect the other way counts as inactive or inconclusive.

S=c1[nH]nc(-c2cc(-c3ccccc3)n[nH]2)n1/N=C/C(Br)=C/c1ccccc1	Pol eta inh-1 50µM, Pol beta inh 13µM, WRN inhibitor 45µM, POLI inh 22µM, FEN1 inh inconclusive | Pol kappa inh-2 67
Cc1ccccc1OCC(=O)N/N=C/c1sc(=O)n(Cc2cccc(C(=O)O)c2)c1Cl	Pol eta inh-1 inconclusive, Pol beta inh inconclusive, POLI inh inconclusive | Pol eta inh-2 inconclusive
CCC(CNc1cc(OC)cc2cccnc12)NC1CCCCC1 (stereo not drawn)	Pol beta inh inconclusive, POLI inh inconclusive, FEN1 inh inconclusive | GALK inh confirm 9.43µM | GALK redox cs 3.75µM | HEK293 viability inactive
CC(C)CN(CC(C)C)c1ccc(/C=C/c2nc3ccccc3s2)cc1	POLI inh inconclusive (no result: Pol eta inh-1, Pol beta inh, WRN inhibitor)
Cc1cc(SCC(=O)N/N=C/c2ccc(O)c(O)c2)nc2ccccc12	Pol eta inh-1 20µM, Pol kappa inh-1 inconclusive, Pol beta inh 8.9µM, WRN inhibitor 79µM, POLI inh 50µM, FEN1 inh inconclusive | Pol eta inh-2 38
Cc1nnc(C)n1/N=C/c1ccc(-c2ccccc2Cl)o1	none
O=C(O)Cc1sc(N/N=C\c2ccccc2)nc1-c1ccccc1	Pol eta inh-1 39.8µM, POLI inh inconclusive | Pol kappa inh-2 26.7 | Pol eta inh-2 47.8
COc1ccc(CNC(=O)c2oc3c(c2C)-c2nn(Cc4ccc(Cl)cc4)cc2CC3)cc1	none (no result: WRN inhibitor)
CC[C@H](C)/C=C(C)/C=C/C1=CC2=CC(=O)[C@]3(C)OC(=O)[C@@H](C(C)=O)[C@@H]3C2=CO1	Pol eta inh-1 25.1µM, Pol kappa inh-1 79.4µM, Pol beta inh 35.5µM, POLI inh 22.4µM | Pol eta inh-2 inconclusive
CCCN1CNc2c(c(=O)[nH]c(=S)n2CCc2cc(OC)ccc2OC)C1	none (no result: Pol eta inh-1, Pol beta inh, WRN inhibitor)
Cc1cc2nc(-c3ccc(SCc4ccccc4C#N)nc3)[nH]c2cc1C	POLI inh inconclusive
Cc1cccc(OCC(=O)OCc2cc(=O)n3nc(-c4cccs4)sc3n2)c1	Pol eta inh-1 inconclusive, Pol kappa inh-1 inconclusive, Pol beta inh 25.1µM, POLI inh inconclusive (no result: WRN inhibitor) | Pol eta inh-2 inconclusive
COc1ccccc1NC(=O)CSc1nnc(NC(=O)Nc2ccc(C)cc2)s1	none (no result: WRN inhibitor)
CC(C)(C)n1ncc2c(=O)n(Cc3ccccc3Cl)cnc21	none (no result: Pol eta inh-1, Pol beta inh, WRN inhibitor)
COc1ccc(/C=N/NC(=O)c2ccc(O)cc2O)cc1CSc1ccccn1	Pol eta inh-1 14.1µM, Pol kappa inh-1 79.4µM, Pol beta inh 20µM, WRN inhibitor inconclusive, POLI inh inconclusive | Pol eta inh-2 inconclusive
O=C(Nc1ccc(O)cc1)c1ccc2c(c1)C(=O)N(Cc1ccco1)C2=O	Pol eta inh-1 14.1µM, WRN inhibitor inconclusive, POLI inh inconclusive | Pol eta inh-2 67.5
O=C(Nc1ccc2nc(-c3ccco3)c(-c3ccco3)nc2c1)N1CCN(c2ccccn2)CC1	Pol eta inh-1 3.2µM, Pol kappa inh-1 28µM, Pol beta inh 1.6µM, WRN inhibitor 18µM, POLI inh 3.2µM, FEN1 inh inconclusive | Pol eta inh-2 inconclusive
